# PABP1 MLLE inh: inhibitors of PABP1 MLLE–PAM2 peptide binding, primary screen, biochemical, fluorescence polarization, FITC-PAM2, GST-MLLE. AID 588489, 2011. Polyadenylate-binding protein 1 (Homo sapiens), P11940. 360,000 compounds, 0.36% hits. inhibition, % at 20 µM; in the data active means inhibition above about 35%, passing the limit was not always enough
# PABP polyA inh: PABP poly(A) RNA binding inhibitors, primary screen, biochemical, fluorescence polarization, uHTS; Polyadenylate-binding protein 1 (Homo sapiens), P11940; inhibition, % at 35 µM; 290,000 compounds, 1% hits;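 further: calls also rest on retests at 20 µM and on dose response follow-up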
# eIF4E 4G PPI: eIF4E–eIF4G protein interaction inhibitors, primary screen, biochemical, uHTS, TR-FRET, eIF4GI fragment; TR-FRET eIF4E-eIF4GI(517-606) binding, 2 h; inhibition, % at 21.7 µM; 220,000 compounds, 0.37% hits;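 active means inhibition above about 30%, limit read from the data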
# M18AAP inhibitor: PfM18AAP inhibitors, malaria aminopeptidase, primary screen, biochemical, QFRET, recombinant enzyme | M18 aspartyl aminopeptidase (Plasmodium falciparum 3D7) | H-Glu-NHMec fluorogenic cleavage | inhibition, % at 7.35 µM | 290,000 compounds, 1.2% hits | AID 1822, 2009;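 active means inhibition above the campaign mean inhibition over all tested compounds plus 3 SD, cut at about 28% in these data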
# PERK inh: block of dimerizer-induced PERK translation repression, primary screen, PERK inhibitor project, CHO PERK-DD cells, SEAP luminescence, HTS; Eukaryotic translation initiation factor 2-alpha kinase 3 (Homo sapiens), Q9NZJ5; CHO PERK-DD fusion, SEAP luminescence translation reporter; inhibition, % at 5.6 µM; 220,000 compounds, 0.17% hits; AID 1416, 2008;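 active means inhibition above the mean inhibition of all tested compounds plus 3 SD, set separately per screening campaign, cut at about 2.9% in these data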;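 further: PERK kinase domain activated by AP20187 dimerizer at 100 nM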
# Target sequence (Q9NZJ5 whole entry, looked up, the tested form may be a part): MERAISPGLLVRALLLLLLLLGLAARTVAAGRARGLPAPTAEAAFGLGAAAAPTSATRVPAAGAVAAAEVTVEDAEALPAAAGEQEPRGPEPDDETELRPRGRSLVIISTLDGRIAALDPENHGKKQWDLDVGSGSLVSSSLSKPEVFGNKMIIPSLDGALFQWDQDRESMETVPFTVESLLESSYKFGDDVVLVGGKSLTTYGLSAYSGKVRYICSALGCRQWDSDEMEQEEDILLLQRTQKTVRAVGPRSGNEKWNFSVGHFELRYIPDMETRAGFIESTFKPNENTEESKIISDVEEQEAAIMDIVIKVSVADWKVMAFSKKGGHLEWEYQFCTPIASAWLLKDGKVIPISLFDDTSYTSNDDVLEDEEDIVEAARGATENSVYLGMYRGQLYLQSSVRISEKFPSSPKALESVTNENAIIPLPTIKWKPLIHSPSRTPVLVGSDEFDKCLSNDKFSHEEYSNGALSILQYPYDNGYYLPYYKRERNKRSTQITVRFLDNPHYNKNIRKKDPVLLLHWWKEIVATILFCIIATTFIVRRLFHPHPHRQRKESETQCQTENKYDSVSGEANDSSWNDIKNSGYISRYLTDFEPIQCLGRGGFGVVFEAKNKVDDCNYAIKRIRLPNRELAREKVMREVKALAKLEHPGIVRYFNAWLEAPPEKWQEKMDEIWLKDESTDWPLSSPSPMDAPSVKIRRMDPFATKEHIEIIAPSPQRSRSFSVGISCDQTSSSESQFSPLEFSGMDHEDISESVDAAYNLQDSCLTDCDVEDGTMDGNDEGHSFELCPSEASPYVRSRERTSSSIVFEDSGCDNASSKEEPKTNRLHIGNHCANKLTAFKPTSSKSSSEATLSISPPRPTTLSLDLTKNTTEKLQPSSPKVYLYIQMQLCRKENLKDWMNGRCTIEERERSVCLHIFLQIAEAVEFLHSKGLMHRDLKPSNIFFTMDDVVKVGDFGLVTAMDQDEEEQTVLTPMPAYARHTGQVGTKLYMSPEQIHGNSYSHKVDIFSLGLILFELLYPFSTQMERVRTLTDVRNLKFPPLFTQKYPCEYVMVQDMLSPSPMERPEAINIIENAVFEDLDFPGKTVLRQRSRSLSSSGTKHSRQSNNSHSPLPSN
# eIF4H FP inh: human eIF4H binding inhibitors, primary screen, translation initiation inhibitor project, biochemical, uHTS, fluorescence polarization | Eukaryotic translation initiation factor 4H (Homo sapiens), Q15056 | eIF4H fluorescence polarization binding assay | inhibition, % at 35 µM | 290,000 compounds, 0.94% hits | AID 2012, 2009;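 further: calls also rest on retests at 20 µM and on dose response follow-up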
# A number is an active result; – = inactive; ? = inconclusive; · = no result given; + = active, no number; [ ] = remark or other dose. This is a sample that favours compounds with a hit; in the whole collection about 2.4% have one here. Unless noted, how the calls were made is not given here.
SMILES,PABP1 MLLE inh,PABP polyA inh,eIF4E 4G PPI,M18AAP inhibitor,PERK inh,eIF4H FP inh
Cn1cccc1/C=C1\CC(C(C)(C)C)C/C(=C\c2cccn2C)C1=O (centres undefined),–,60.2,–,–,–,51.2
NNC(=O)[C@H]1C[C@@H]1c1ccccc1,–,–,–,–,–,–
COC(=O)c1ccc(CSc2nc3scc(-c4cccs4)c3c(=O)[nH]2)o1,–,19.6,–,–,–,53.8
CS(=O)(=O)N1N=C(c2ccco2)CC1c1ccccc1 (centres undefined),–,–,–,–,–,–
COc1ccc(C(=O)Nc2ccccc2C(N)=O)cc1,–,–,100[fluorescence artefact?],–,–,–
O=C1C(Cl)=C(Nc2ccccc2O)C(=O)N1c1ccccc1,–,–,–,46,–,–
O=C(CSc1ncnc2sc3c(c12)CCC3)N1CCOCC1,–,–,·,–,·,62
CCc1ccc2nc3sc(C(=O)O)cc3cc2c1,–,–,–,–,–,–
O=c1cc(C(F)(F)F)[nH]c(=S)n1-c1ccccc1,–,–,·,30,·,–
O=C(NCc1cccc(Cl)c1)c1cnccn1,–,–,–,–,–,34
COc1ccc(NC(=O)C(c2ccc(Cl)cc2)C(C)C)cn1 (centres undefined),–,?,·,–,·,?
CC[n+]1ccc(C)c2cc(S(=O)C(F)(F)F)ccc21 (centres undefined),–,73,–,–,–,?
N=c1c(C(=O)NC2CCCC2)cc2c(=O)n3ccccc3nc2n1C1CCCC1,–,–,·,–,–,–
CC(C)CCn1c(=O)c2ccccc2n2c(=S)[nH]nc12,–,–,·,28.9,·,–
CC(=O)N1N=C(c2ccc(C)cc2)OC1c1ccc(C(C)C)cc1 (centres undefined),–,–,–,–,–,–
O=C(Cc1ccccc1)NN1C(=O)C2C3C=CC(C3)[C@@H]2C1=O (some centres undefined),–,–,–,–,–,–
O=C(NN1C(=O)C2CC=C(Cl)CC2C1=O)c1ccncc1 (centres undefined),–,9.7,–,–,–,?
Cc1ccc[n+](-c2nc([O-])sc2/C=N/Nc2ccc([N+](=O)[O-])cc2)c1,60,–,–,–,–,–
O=C(NNc1cccc(Cl)n1)c1ccc(Cl)cc1Cl,–,–,–,–,–,–
CCOc1ccc(N/C=C/C(=O)c2ccc(OC)cc2)c([N+](=O)[O-])c1,49,–,–,–,–,–
Cc1[nH]n(-c2ccccc2)c(=O)c1N=Nc1ccccc1O,–,–,–,–,–,–
CCCn1cnc2sc(C(N)=O)c(C)c2c1=O,–,–,·,–,–,–
CCOC(=O)c1c(/N=C/C2=C(O)CCCC2=O)sc2c1CCCC2,–,–,–,–,–,–
CCCCC(CCC(=O)Nc1nccs1)C(=O)O (centres undefined),–,–,·,–,–,–
COc1cc(CC2COC(=O)C2(O)Cc2ccc(O)c(OC)c2)ccc1O (centres undefined),–,–,–,·,·,–
SMILES,PABP1 MLLE inh,PABP polyA inh,eIF4E 4G PPI,M18AAP inhibitor,PERK inh,eIF4H FP inh
CCOC(=O)N1CCC2(CC1)NC(=O)c1ccccc1N2,–,·,·,·,·,·
O=C(CCCCCC(=O)N(CCO)CCO)N(CCO)CCO,–,–,–,–,–,–
Cc1cc(/C=C2/C(=N)N3C(=NC2=O)SN=C3S(C)(=O)=O)c(C)n1-c1ccccc1F,–,–,31,–,3.4,–
COc1ccc(/C=C/C(=O)NCCSCc2ccco2)cc1,–,–,–,–,–,–
COc1ccc(/C=C/C(=O)NC(=S)Nc2ccc(S(=O)(=O)Nc3cc(OC)ncn3)cc2)cc1,–,–,–,–,–,–
CC(=O)Nc1ccc(S(=O)(=O)NCc2ccc(C(=O)NCc3ccc(Cl)cc3)cc2)cc1,–,–,–,–,–,–
Cc1c(Cl)c([N+](=O)[O-])nn1CCCC(=O)O,–,–,–,–,–,+
Cc1nc(NC(=S)NC(=O)c2ccccc2)sc1C(=O)N(C)C,42.1,–,–,–,–,–
COC(=O)N/N=C/c1ccc(OC(=O)/C=C/c2ccco2)cc1,–,25,–,–,2.9,?
CCN(CC(=O)NCc1ccc(Cl)cc1)CC(=O)Nc1ccc(C(N)=O)cc1,–,–,–,–,–,0.4
CCCCC(=O)NC(=S)Nc1cc(C(=O)O)ccc1OC,–,–,–,–,–,–
Cc1ccc(N=C2NC(=O)CS2)cc1,–,–,–,–,–,–
C=CCOC(=O)/C(=C/c1ccco1)NC(=O)/C=C/c1ccccc1,–,–,–,–,–,–
O=C1NNC(c2ccccc2)=N/C1=C\c1ccco1,–,50.1,–,–,–,–
CCN(CC)c1ccc(N=Cc2ccc([N+](=O)[O-])o2)cc1,–,1.4,–,–,–,72
CN1CCN(C2=C(Cl)C(=O)N(Cc3ccccc3)C2=O)CC1,–,89.5,–,–,–,89.0
O=C1CCC/C(=N\NC(=O)c2ccc(NS(=O)(=O)c3ccc(Br)cc3)cc2)C1,–,–,–,30.1,–,–
CCCCNC(=O)C1(C)CCC(=O)N1CCc1c[nH]c2ccccc12 (centres undefined),–,·,·,·,·,·
Cc1ccc(C(=O)COC(=O)COc2ccccc2[N+](=O)[O-])s1,–,·,·,·,·,·
Oc1ccccc1C(=S)N1CCN(c2cccc(Cl)c2)CC1,–,–,–,30,–,–
O=C(CC1(O)C(=O)N(C/C=C/c2ccccc2)c2ccccc21)c1ccccn1 (centres undefined),–,–,–,32,–,–
NC(=O)CNc1ncc(C(F)(F)F)cc1Cl,–,–,–,–,–,–
N#C/C(=C\c1sc(N2CCOCC2)nc1-c1ccccc1)C(=O)Nc1cccc2ccccc12,·,+,45.4,–,–,55.0
COCCn1c(SCc2ccc(C(=O)OC)o2)nc2cc(Cl)ccc2c1=O,–,–,–,–,–,–
Cc1cccc(NC(=O)NNC(=O)c2cc3ccccc3cc2O)c1C,–,–,–,–,–,–
C=CCNC(=S)NNC(=O)c1cccn(Cc2cccc(Cl)c2)c1=O,–,–,–,–,–,–
COc1ccc(OC)c(C2CC(=O)N3CN(c4cccc(Cl)c4C)CSC3=C2C#N)c1 (centres undefined),–,–,·,37.7,–,–

# Compound activity deposited in PubChem by several laboratories.
